High-throughput results: PubChem BioAssay, National Center for Advancing Translational Sciences (NCATS)
Sfp PPTase inh – blocks B. subtilis Sfp PPTase activity; Q9F4F7; Biochemical Sfp PPTase activity, qHTS; Potency, µM, without a hit: largest response in the series, negative = inhibition, usual class: inhibitors; hit rate 3.5% among 310,000;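 also: the enzyme is Sfp with the accession as filed and its product quenches rhodamine fluorescence; 0% = enzyme reaction without inhibitor and -100% = no enzyme wells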
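Compounds were incubated with enzyme (final 15 nM) for 15 min at room temperature before substrate addition started the reaction. Fluorescence at 525 nm excitation, 598 nm emission was recorded immediately and after 30 minutes.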
Epigenetic derep – epigenetic control regulation, reporter derepression; AID 1865; Potency, µM (doses to about 53.9 µM), for inactives: at the highest dose GFP activation, usual class: activators; hit rate 0.2% among 280,000; murine LDR cells, GFP reporter derepression, 30 h; also: % of control where 0% means no effect; nearly all actives have a fitted effect of over 60% in size
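Murine LDR cells bearing a silenced CMV-driven GFP reporter were exposed to compound for 30 h at 37 C. After PBS washes, GFP-positive cells (20-120 um objects) counted by laser-scanning microplate cytometry.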
KAT2A inh – inhibitors of human GCN5L2 histone acetyltransferase; Q92830; GCN5L2 HAT assay, ThioGlo1 CoA-SH fluorescence; Potency, µM (highest dose often 58.9 µM), inactives show at the highest dose activity change, negative = inhibition, hits mostly inhibitors; hit rate 0.21% among 390,000; also: % is scaled to controls: 0 for no effect and ±100 for the full control effect
Target sequence (Q92830 whole entry, looked up): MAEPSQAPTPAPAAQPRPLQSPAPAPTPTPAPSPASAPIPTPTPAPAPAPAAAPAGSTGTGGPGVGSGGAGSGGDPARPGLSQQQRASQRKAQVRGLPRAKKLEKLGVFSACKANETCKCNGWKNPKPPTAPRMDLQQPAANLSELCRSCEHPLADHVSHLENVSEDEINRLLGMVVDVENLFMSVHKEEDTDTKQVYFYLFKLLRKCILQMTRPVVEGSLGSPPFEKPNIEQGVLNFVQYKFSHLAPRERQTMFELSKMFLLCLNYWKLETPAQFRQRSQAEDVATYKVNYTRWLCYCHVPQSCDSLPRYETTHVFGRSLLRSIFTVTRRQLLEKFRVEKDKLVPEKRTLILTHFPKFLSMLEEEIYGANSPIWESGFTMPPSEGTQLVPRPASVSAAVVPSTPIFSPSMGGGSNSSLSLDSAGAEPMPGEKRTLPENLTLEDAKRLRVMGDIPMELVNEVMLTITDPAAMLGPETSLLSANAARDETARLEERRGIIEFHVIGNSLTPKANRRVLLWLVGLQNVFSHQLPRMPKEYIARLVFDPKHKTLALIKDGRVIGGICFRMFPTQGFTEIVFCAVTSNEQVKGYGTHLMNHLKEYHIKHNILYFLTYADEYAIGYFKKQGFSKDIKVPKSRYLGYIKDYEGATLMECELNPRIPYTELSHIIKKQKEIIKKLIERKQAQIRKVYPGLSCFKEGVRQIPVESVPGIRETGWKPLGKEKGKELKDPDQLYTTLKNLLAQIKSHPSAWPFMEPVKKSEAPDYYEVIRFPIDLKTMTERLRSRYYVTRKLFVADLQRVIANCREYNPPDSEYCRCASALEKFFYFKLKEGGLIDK
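ThioGlo1-coupled HAT assay: 20nM GCN5L2, 70uM acetyl-CoA, 75uM H3(1-25) peptide, pH 7.5. Fluorescence read at 340/540nm at start and after 20 min at room temperature.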
IMPase Li cell – IMPase inhibition in cells with lithium potentiation; CHO-M1 cells, IP1 TR-FRET (IP-One), carbachol + lithium; Potency, µM (top dose mostly 59.4 µM), for the others: at the highest dose activity, negative = IMPase inhibition, actives largely listed as inhibitors; hit rate 0.35% among 210,000; AID 1457;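 also: IP1 builds up when IMPase is blocked and the TR-FRET signal falls; plate controls were basal vehicle for no effect and high inhibitor control for full effect; nearly all actives have a fitted effect of over 50% in size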
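Readout is a homogeneous TR-FRET IP1 immunoassay (Ex 320, Em 665 and 620), where raised cytosolic IP1 lowers signal. Cells were CHO-M1 treated 30 min at 37C with test compounds plus a little lithium; AC50 values came from Hill-equation fitting.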
NPSR antag – blocks cAMP signaling of the human neuropeptide S receptor; Q6W5P4; CHO-NPSR cells, cAMP TR-FRET, antagonist mode; Potency, µM (doses to about 38.3 µM), for inactives: at the highest dose activity change, negative = inhibition, actives largely listed as inhibitors; hit rate 1% among 220,000; also: % is scaled to controls: 0 for no effect and ±100 for the full control effect; nearly all actives have a fitted effect of over 50% in size
KDM4E inh – blocks human JMJD2E demethylase activity. hit rate 1.6% among 230,000. JMJD2E catalytic domain, FDH-coupled NADH fluorescence (FDH is formaldehyde dehydrogenase). Potency, µM (highest dose often 57.1 µM), without a hit: top-dose activity change, negative = inhibition, most hits filed as inhibitors. AID 2147; active = well fitted inhibition curve with a large enough effect, not every such curve was filed as active; inconclusive = small, poorly fitted or top-dose-only effect, or another doubt; inactive = no such curve, though single readings can be large or run the other way;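 also: 0% = wells with enzyme and -100% = buffer wells without enzyme; nearly all actives have a fitted effect of over 50% in size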
An asterisk follows results filed as active; u = inconclusive; x = no result given; [ ] = dose if it differs, or a comment. An excerpt weighted towards active compounds, which were near 3.6% of everything screened. Unless noted, calls follow the shape of the dose curve; as a rule, active = well fitted curve in the direction sought with a large enough effect; inconclusive = small, poorly fitted or top-dose-only effect, or another doubt; inactive = no such curve, though single readings can be large; an effect the other way counts as inactive or inconclusive. Potency is read from the fitted curve at half-maximal effect.

SMILES	Sfp PPTase inh	Epigenetic derep	KAT2A inh	IMPase Li cell	NPSR antag	KDM4E inh
COc1ccccc1Cn1c(=O)c2ccccc2n2c(SCC(=O)N3CCCCC3)nnc12	-6%	-1%	30%	10µM*	-11%	-3%
Cn1cccc1/C=C1\CCC/C(=C\c2cccn2C)C1=O	-23%	13µM*	-6%	36%[38.3 µM]	-14%[46.1 µM]	-16%
CCOC(=O)c1c(NC(=O)C(C)Sc2cn(CCNC(=O)c3ccc(OC)cc3)c3ccccc23)sc2c1CCC2 (centres undefined)	x	0%	-5%	x	x	x
Cc1ccc(C(=O)NN2C(=O)/C(=C/c3cn(C)c4ccccc34)SC2=S)cc1	-2%	6%	-3%	-4%	-17%	-8%
COCCn1c(-c2ccco2)csc1=Nc1cccnc1	20µM*	-1%	-3%	19%[38.3 µM]	-11%[46.1 µM]	-10%
CSc1ncc(CN2CCCC(C(=O)Nc3ccc(-c4ccco4)cc3)C2)cn1 (centres undefined)	14µM*	x	-18%	x	x	x
Cc1cc(SCCC(=O)O)nc2c(C)cccc12	11%	1%	u	10µM*	u	5%
COc1ccccc1C(=O)Nc1c(C(=O)N2CCN(c3ccccc3F)CC2)oc2ccccc12	x	-2%	-21%	x	x	x
CCn1c(C)nc2cc(C(=O)N/N=C/c3ccc(O)c(O)c3O)ccc21	2.2µM*	-1%	u	8%	-6%	-3%
CCOc1c2ccc(C(=O)N[C@H](C)C3CCCCC3)cc2nn1CC	17%	0%	0.89µM*	-7%[38.3 µM]	-7%[46.1 µM]	u
Oc1ccc(/C=N/n2cc(-c3ccccc3)[nH]c2=S)cc1	18µM*	-1%	-8%	0%	-20%	u
COC(=O)c1ccc(C(=S)N2CCCCC2)cc1	14%	1%	-4%	1%	4%	10%
Cc1cccc(C2=N[C@@H](Cc3ccccc3)CO2)c1	-10%	-5%[96.6 µM]	12%[88.6 µM]	2%	x	x
O=C(NCCCn1ccnc1)C(Cc1ccccc1)N1C(=O)c2ccccc2C1=O (centres undefined)	56µM*	6%	-3%	-9%[38.3 µM]	3%[7.67 µM]	-10%
COc1ccc2c(C)c(CC(=O)N3CCN(C(=O)C4COc5ccccc5O4)CC3)c(=O)oc2c1 (centres undefined)	13%	x	-5%	x	x	x
O=S(=O)(Nc1cc(O)cc2cccnc12)c1ccc(Cl)s1	-25%	x	x	x	x	x
OCC1CCCC(n2cnc3c(=S)nc[nH]c32)O1 (centres undefined)	16µM*	2%	-1%	x	-15%	-15%
CCSc1ncc(Cl)c(C(=O)N(Cc2ccc(C(C)(C)C)cc2)C2CCS(=O)(=O)C2)n1 (centres undefined)	x	-2%	-9%	x	x	x
CCOC(=O)c1ccc(Nc2nc(N)c3cc(OC)c(OC)cc3n2)cc1	79µM*	1%	-6%	x	x	x
COc1ccc(C2C=C3CNS(=O)(=O)C3CC2OC(=O)c2cccs2)cc1 (centres undefined)	-15%	x	x	x	x	x
c1ccc(CN=C2NN=C(c3ccccc3)CS2)cc1	-2%	0%	1%	20%	-49%	-10%
CC(C)(C)C(=O)NC(=S)Nc1sc2c(c1C#N)CCCCC2	45µM*	1%	33%	-14%	-14%[46.1 µM]	-1%
COc1ccccc1NC(=O)CSc1ccc(-c2ccco2)nn1	45µM*	x	u	x	x	x
COc1cccc(CNC(=O)C(CC(C)C)NS(=O)(=O)c2ccc3c(c2)oc(=O)n3C)c1 (centres undefined)	x	-2%	-2%	x	x	x
CC(=O)OCC1=C(C(=O)O)N2C(=O)C(NC(=O)c3ccc(COc4ccc(Cl)cc4)o3)C2SC1 (centres undefined)	-16%	0%	-4%	-4%	8%	1%
SMILES	Sfp PPTase inh	Epigenetic derep	KAT2A inh	IMPase Li cell	NPSR antag	KDM4E inh
c1ccc(-c2n[nH]c(-c3ccccn3)n2)nc1	20µM*	1%	0%	15%[38.3 µM]	4%[46.1 µM]	8%
CCOC(=O)c1c(-c2ccc(C)cc2)csc1NC(=S)NC(=O)c1ccccc1	21%	0%	-10%	18%[38.3 µM]	-23%[46.1 µM]	-5%
CCN1/C(=C\c2ccc3cc(C)ccc3[n+]2CC)Sc2cc(C)c(C)cc21	18µM*	3.2µM*	-17%	-20%	-25%	u
COc1ccccc1[C@@H]1C(c2ccccc2)=NN(c2ccc(Br)cc2)[C@H]1C(=O)N1CCOC1=O	5%	-2%[40.7 µM]	-17%	-2%	x	x
Nc1c(S(=O)(=O)O)cc(Nc2cccc3ccccc23)c2c1C(=O)c1ccccc1C2=O	u	x	13µM*	x	x	x
c1ccsc1	x	x	x	16%	x	x
COc1cccc(NC(=S)/C(=C(\[O-])c2ccc(OC(F)F)cc2)[n+]2ccccc2)c1	50µM*	1%	-16%	8%	-7%	-6%
Cc1nn(C(=O)c2ccccc2F)c(C)c1S(=O)(=O)N1CCOCC1	x	-2%	-17%	x	x	x
C=CCSC1=C(C#N)C(c2ccccc2OCC)C(C#N)C(=O)N1 (centres undefined)	35µM*	2%	-30%	-13%[38.3 µM]	-10%[46.1 µM]	-19%
Cc1cccc(N2CCN(C(=O)Cn3sc4nc(C)cc(C)c4c3=O)CC2C)c1 (centres undefined)	3.5µM*	-1%	u	20%[38.3 µM]	u	u
O=C(CCN1C(=O)/C(=C/c2ccco2)SC1=S)Nc1ccc(O)cc1C(=O)O	-18%	x	-7%	x	x	x
COC(=O)Cn1c(=NC(=O)C(C)(C)C)sc2c(C)cc(C)cc21	17%	-1%	-7%	38%[38.3 µM]	-21%[46.1 µM]	12%
Cc1nnc(C)c2c(C)n(Cc3ccc4c(c3)OCO4)c(C)c12	-8%	-6%	2%	33%[38.3 µM]	-25%[46.1 µM]	22µM*
CC1=c2c(oc3cc(O)c(Nc4c(C)cc(O)cc4O)c(C)c23)=CC(=O)C1=Nc1c(C)cc(O)cc1O	x	x	x	46%	x	x
O=C1CCC=C1C(O)CCc1ccccc1 (centres undefined)	-13%	0%	x	3%	x	9%
Cc1cnc(C(=O)Nc2ccccc2-n2cccc2)cn1	45µM*	2%	-4%	6%[38.3 µM]	-12%[46.1 µM]	-1%
Clc1cccc(Nc2nnc(-c3ccccc3)c3ccccc23)c1	13%	1%	-25%	-8%	x	11µM*
CCN(CC)S(=O)(=O)c1ccc(N2CCCC2)c(NC(=O)c2ccc(OC)cc2OC)c1	79µM*	-3%	-7%	22%	-28%	0%
COc1ccc(N2C(=O)C3CC(C)=C(C)CC3C2=O)c(OC)c1 (centres undefined)	26%	-4%	-5%	-12%[38.3 µM]	-11%[46.1 µM]	-3%
CC/C(O)=C(\C#N)c1nnc2n1CCCCC2	89µM*	-1%	-9%	-2%[38.3 µM]	5%[46.1 µM]	-1%
CCOc1ccc(N2C(=O)c3[nH]nc(-c4ccc(OC)cc4)c3C2c2cccs2)cc1 (centres undefined)	x	0%	-9%	x	x	x
